Over roughly 59,000 sequences, the read-out has its median near -0.00055; the lowest 2% begin near -2. The sample as a whole holds a higher share of the lowest values than the screen did.

The assay in a line: Identification of proteins required for the processing of the EWS-FLI1 nascent transcript.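 Note: robust z of luciferase light less the median z of siRNAs with the same seed.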 The following applies: TC32 Ewing sarcoma NR0B1-luc vs CMV-luc (EWS-FLI1 target promoter against control promoter), 48 h; screened at 20 nM (by protocol). The essentials:
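Three siRNAs per gene, each in a separate well at 20 nM, were transfected into TC32 cells bearing either reporter construct. Luminescence was measured two days on, and per-gene comparison relied on seed-corrected Z values.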
GAUGGAGGUGCCAUGGUUG against ZSWIM3 registered a seed-corrected z-score of -0.304.
In turn, AGCUGGUCAAUGUAGUCGC against MAPK11 registered a seed-corrected z-score of 0.202.
The result for UGAGGUCCCAGAUUCUCAG against FBXW4 reads 0.248; that for UUUGUCUUUUGCAUCUUUC against SFPQ, -2.66; that for AAUUGUUCACUGACCAGGC against WNT8A, -0.645.
The result for AACCGUUCCAUAUCAUCUC against BEX5 reads 0.658.
The result for UCACGGUCAUCAUCUAGGG against FOPNL reads -2.56.
Sequence UUGCAAUGCAUGGUGCACC against FAM136A registered a seed-corrected z-score of -1.35.
The result for UUCGAUUGAAAGAAGGCCU against MYOZ1 reads -0.336; that for UUCAGUACAUCUCUGCAGG against RDH12, 0.532.
In turn, UCGGUAGUAGUAAUCGUGC against PNPLA1 came in with a seed-corrected z-score of 0.335.
The result for UCUGCUUGUAGUGAAAGUC against DUSP9 reads -3.42; that for UCUUGGUCCUCUGGCAGUC against TMEM116, -0.118; that for UUGAAGUUUUCAAUUGUGC against CYSLTR2, -0.797.
The result for UCUUCGUCAUCGUUCAUUC against ZC3H4 reads -2.37; that for UACAUUGACAGCAUAUCCU against NSDHL, 0.882; that for UCAUUGUUGAGGUGCGUGA against CDK5R1, 1.16.
The result for UUAGGGUCAGGAGCAGACA against CYP2F1 reads -0.167; that for AACUCUAUUCAUGAGCUCG against ANGPTL5, 0.0468; that for AUAAUACCAACUCAAAUGC against FRRS1L, 1.1.
UUCUUUAUAGGCAUAGGCU against RPH3A gave a seed-corrected z-score of -2.08.
The result for UAAAUGACAUGCAGGAUUG against C17orf102 reads -0.0252; that for UAUGUUAUCAGUCCAUCUG against MND1, 0.573; that for UAACUAUAGUGGUUAGGUC against IL7R, -0.304.
The result for UUAGGAACUCGAACGACGU against GTF2F1 reads 0.889; that for UAGGAGAUAAAGAUAACUA against OR5B2, -12.5; that for UCAGCUUCUACUCCGGUCU against DAPP1, -1.25.
In the case of AUAGGGUUUUACAUGAGGC against MYLK, the seed-corrected z-score is -0.272.
The result for UCAAGUCCGACUUGGAGCG against FAM110A reads -0.0203; that for UCAUUCAUCAGGUUCAUGC against TPD52L1, 1.32.
The result for UUCAUCUCCACAAUCACCG against MAG reads -0.753.
The result for UUCAUGUCGAUAACUGUGG against KCNJ15 reads -0.324; that for UGAGUCAUAAGAAGGGUCU against FLI1, -6.98; that for UUCCUCUUCACCACGGUGU against CNNM3, -0.123.
In turn, UUUCUUAUCACCAUCAAAC against PGD showed a seed-corrected z-score of 0.244.
The result for UGAGUUUCUCGCACGUCUC against WNT4 reads -2.44.
The result for UAAUAUUACCUUUAUGUUG against TBC1D3P2 reads 2.12; that for UACACUCCUCUGAAGUUUG against ZNF396, -0.508.
Take UAUAUAUCGCCCAUCUCUC against OARD1: the seed-corrected z-score is -0.737.
The sequence UCACAAUUUAGUGUAAUAG against ETFBKMT gave a seed-corrected z-score of 0.195.
The result for GAAGCUAUCCCAGCUCUCA against RPL21P131 reads 0.152.
The result for UUCUUUAACUUUAUGCUCC against RAI2 reads 0.273; that for AAUUUGCUAAAUCGUAUUC against CLLU1, -0.521; that for AUUCUCACCAUAAAGAGCA against LOC729722, -2.33.
The result for UUCUCAAUCAGCACGGCCC against GPX2 reads -0.162; that for UCUUGGAACAGGAUCUUCU against TAOK2, -0.173; that for UACUUGACUGAAAUGUCUC against ZNF829, -0.616.
Turning to AGAUAGUACACUCAUAUGG against ZNF791, the seed-corrected z-score was -2.77.
The result for UGUUUUACCAACAGCACCA against CDC42 reads -1.21; that for UAUUAUUGUCUGGAACAUC against C12orf57, 0.301; that for UUAUCUAUACAAAGCAGAC against KLRC3, -0.377.
The result for UUUAGAACUGGUUAUUUUC against DEFB116 reads 0.117.
The result for UUCUGAUUCUGCUUGUUGG against MPRIP reads -2.12.
In the case of UCUGGAAUUUGGGUUGAUG against C1orf105, the seed-corrected z-score stood at -0.114.
The result for UCGUUGCUCAGCAUCAAUC against SBNO1 reads -0.827; that for AUGGAGACAAGUUACCUGU against DCX, -1.34; that for UUGUCAAACAGGACUGAGU against AZIN2, -0.00443.
For the sequence UUCUUGAUGAUCUUUAGCU against LONP1, the seed-corrected z-score is 0.0484.
The result for UAUAGCUGAAUGGUCAUUG against KRTAP3-3 reads -3.04.
The result for UAAAGGGAACGAAACACCC against HSPA1B reads 1.45; that for UGGUCUAUAGUAUUCAUGC against YTHDF2, -0.0088; that for UACUCUCACAGCUUGCACC against KCTD18, -0.258.
The result for UGUUGGAUAAGGUUAGAAC against ZNF34 reads 0.0223; that for UGUGGAAACAUUGAUCUGC against PRPF4, -1.56.
UUAGAUACUCUGCAGGAUG against EPHA5 yielded a seed-corrected z-score of 0.46.
The result for UGUUGUAGCACUUGGCUUU against IFITM5 reads -3.59.
The result for UACUUAACCGGGAAGCUAC against NUMB reads -0.172; that for UGGCGCUUGAUUGGAACUC against UNC5B-AS1, -0.56.
The result for UUCCUUAAGGUGUCCCUCC against HSPA12A reads 0.369; that for UUGGUUGUCAUGAUCAGUG against PAPD7, 0.333; that for AAAGUAUCGGUAUUUGUCU against NDUFB9, 0.025.
In turn, AAACCAAGUAGCUUGAUGU against LOC647275 showed a seed-corrected z-score of 0.229.
UACAGGCUAAAUACACUCC against ANAPC13: the seed-corrected z-score was -2.73.
In turn, UUGACAAAAGUGAGGAUCG against LGALS14 displayed a seed-corrected z-score of 0.5.
The result for UACUCGUACACUUCCAUGC against THBS3 reads 1.22; that for AAACCUUCCAUUGUUGAGG against ACADVL, 0.629; that for UCUGUGUCCACAGAGCCGU against GPR78, -2.26.
The result for AAUAAAAAUGACAGUUUCC against BTN2A2 reads 0.474.
The result for AUUGCUCUGAAGUGAAUUC against LMO4 reads -0.726.
Turning to UUGGUGGUCAUUAAGGUUG against PQLC3, the seed-corrected z-score was -0.378.
The result for UGUAGGACAAGCGCUGCUG against DGCR6 reads -0.188; that for UUCUGGAUUCUUGACCGCU against KRBOX4, 0.0382.
The result for UCCAUGUCAUGUAAAUUUC against MR1 reads -0.441.
The result for UUGACCAUCAAGUAUUAGC against WDR47 reads -10.6.
Sequence UCCUUGGUCACUGUCGCUC against KLF7 had a seed-corrected z-score of -0.201.
As for AUACUGAAAAUAGUACAUG against KMT5A, the seed-corrected z-score is 0.332.
The result for UUUCUCAUCACUAGAAGUC against PPIH reads -0.684.
CAAGUCAUGCCAGCACUGG against LOC645852 came in with a seed-corrected z-score of 0.383.
The result for UAUAGGCACGCUGCUAUUC against DIRC2 reads -2.73; that for UACUGAUUCACAAUGACCU against RNF208, -0.361; that for UUCACUGUCAGUCCGAUGG against COPZ1, -3.71.
Take UUUGGUAACCUCUAGGUGC against RUFY2: the seed-corrected z-score worked out at 0.0818.
The result for UCCUUUGAUAGCCUCUUCG against ELAVL3 reads -0.214.
The result for UUAUUGACACUUGUUCAAG against COX7A1 reads 0.106; that for UGAUAUAUAACUUAGAUGG against VWA9, -12.6.
The result for UGUCUAAUAAACAAGUUAC against DNA2 reads -0.418; that for UCCUCGUUCAGCACCCUUC against DNAJB13, -0.18; that for UGAGUUUCCAGGCUAUCAC against CCDC122, -2.99.
UAUUAGGAGAUAUGAAGUG against PSMB7 displayed a seed-corrected z-score of 0.622.
The result for AUCGAUGAUAGCCUGCUCG against ANXA8L1 reads -2.86; that for UCAGUUGUUACGCAAGGUG against PI16, -0.652.
Sequence UCUUGAUACAGAUUCCAUC against RFX8 came in with a seed-corrected z-score of 0.516.
AACGGAACCUGUGAGAUCC against LARS2: the seed-corrected z-score was found to be -0.262.
The sequence UGCUUUUGGAGUGCUAUGG against ANKLE1 had a seed-corrected z-score of -2.74.
The result for AAAACUAUUGGUUUCUUCC against GCOM1 reads -0.0313.
The result for UAAACAAUACGUCAGUGCC against OR51T1 reads -0.809; that for UAGGUCAGAAGCAACCUGC against C10orf111, 2.42.
The result for UCUUUGUACGCAUCAAGUG against NPY1R reads -0.0164; that for AUCUGUAUAAUCGACAGGC against BARD1, -1.42.
Sequence UAAGAUGAUCGUGAACUUG against RPL39L displayed a seed-corrected z-score of 0.982.
The result for UGUCGUAUCUCUCUUCAUC against TNNI3 reads -0.115; that for UAUGGGACAUCCUAAUCAC against KIAA0586, -0.187.
The result for AAACUUGUUUCUGCACAUG against OR2F1 reads 1.3.
The sequence UGAGUUUCGCGCUCUCUCC against SLC17A7 registered a seed-corrected z-score of -2.93.
The result for UCAUGAACCCGAGCUCGAG against CD37 reads -0.195; that for UACAUAGCAAACAUGACCG against ATL2, -0.859.
The result for AGCAGGAUAAAAACGAUCU against TMC4 reads 0.756.
The result for UGAACUCCUCUGCAUAUUC against HLA-F reads 0.183; that for UAAGUAGGCACAACACUCA against DEXI, 0.701.
Turning to AGCUUGUACAGUGUUAUCC against PTPN4, the seed-corrected z-score is -2.22.
The result for UGAGUUUCAUCAUAGUCUG against BMX reads -4.87; that for AGUGGAAACAGGAUGGAUG against GAL3ST4, -0.271; that for UCUAGUAUUACUGCUACUG against DDHD2, 0.72.
The result for GUUGUGACCUGUCACGAUG against CTU1 reads -1.99; that for UUUAGGUAAAUGAACUCUC against ANGPTL2, 0.169; that for UAGGCAAACAUGCACCUGG against POLG, -0.765.
The result for UUGUCUUUCCGGCUAAAGC against ZFP64 reads -1.36.
For the sequence UUCAUUAAGAAGCACCUGG against NDFIP2, the seed-corrected z-score was 0.91.
The result for UGUGAGAUCAGGAAUUGAC against TMEM65 reads -0.934; that for UCGCUGUCGAGCAGUAAGC against INO80B, -2.1.
The sequence UCCGAUAGAGGUUAGACCG against PPT2 yielded a seed-corrected z-score of -0.518.
The sequence UCUGUUCCAAGGCACUAUC against NFE4 yielded a seed-corrected z-score of 0.0636.
Sequence UGUGGUAUUUAGUUGUUCG against PRMT2 yielded a seed-corrected z-score of -0.735.
